# Screening data: PubChem BioAssay, National Center for Advancing Translational Sciences (NCATS)
# Tau fluor counter = counter-screen for tau fibril formation inhibitors. tau K18 P301L Alexa594 fluorescence, heparin fibrillization. hit rate 0.93% among 280,000. Potency, µM (top dose mostly 57.7 µM); also: nearly all actives have a fitted effect of over 55% in size
#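 Human tau K18 P301L (15 uM unlabeled, 0.24 uM Alexa 594-labeled) in 100 mM sodium acetate pH 7 with 20 uM heparin, 6 hr at 37 C. ThT 30 uM added, 1 hr ambient; Alexa 594 FP and total fluorescence read at 555/632 nm.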
# Coupling enz = inhibits coupling enzyme system, counter-screen for aldolase hits; coupling enzyme system counterscreen, AmpLite Red fluorescence; activity change, negative = inhibition, % at 58.2 µM, hits read low; hit rate 0.67% among 290,000; in the data active = activity change below about -30%
#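 Coupling enzymes only (glyceraldehyde-3-phosphate) + compound, at 57.5 uM final, 10 min RT; add substrate/coupling/AmpLite Red mix, 20 min RT; fluorescence ex 525/em 598 nm. Actives flag coupling-system interference.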
# Tau ThT inhib = inhibitors of human tau fibril formation, thioflavin T binding | hit rate 2.1% among 270,000 | recombinant tau K18 P301L (four-repeat tau fragment), heparin-induced fibrillization, ThT fluorescence | Potency, µM (doses to about 57.4 µM), most hits filed as inhibitors; also: nearly all actives have a fitted effect of over 55% in size
# Target sequence (P10636 561-689 P618L limits assumed): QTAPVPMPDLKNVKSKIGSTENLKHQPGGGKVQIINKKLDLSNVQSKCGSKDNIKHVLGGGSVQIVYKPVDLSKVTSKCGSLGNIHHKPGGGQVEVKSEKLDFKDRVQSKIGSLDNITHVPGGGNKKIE
#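 In this qHTS, human K18 P301L tau is incubated with compound and heparin for 6 hr at 37 C, and Thioflavin T fluorescence then reports fibril load.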
# Tau FP inhib = inhibitors of human tau fibril formation. P10636. K18 P301L tau heparin fibrillization, Alexa594 FP, 6 h. Potency, µM (top dose mostly 57.7 µM), hits mostly inhibitors. hit rate 0.39% among 280,000. AID 1468; also: nearly all actives have a fitted effect of over 55% in size
#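 FP of Alexa 594-tau after heparin (20 uM) induction. Substrate: human K18 P301L, 15 uM unlabeled, 0.24 uM labeled. Buffer 100 mM sodium acetate pH 7. 6 hr, 37 C.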
# Sfp PPTase inh = blocks B. subtilis Sfp PPTase activity. Q9F4F7. Biochemical Sfp PPTase activity, qHTS. Potency, µM, actives largely listed as inhibitors. hit rate 3.5% among 310,000;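 also: the enzyme is Sfp with the accession as filed and its product quenches rhodamine fluorescence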
#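 Reaction rates are the 30-min fluorescence difference (ex 525, em 598 nm) in wells containing 15 nM Sfp, 5 uM rhodamine-CoA and 12.5 uM BHQ-2-YbbR at pH 7.6 with 10 mM MgCl2.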
# Numbers stand for hits; - = inactive; ? = inconclusive; . = not tested or not shown; ! = a repeat was not active; [ ] = dose if it differs, or a comment. An excerpt weighted towards active compounds, which were near 5.2% of everything screened. Unless noted, calls follow the shape of the dose curve; as a rule, active = well fitted curve in the direction sought with a large enough effect; inconclusive = small, poorly fitted or top-dose-only effect, or another doubt; inactive = no such curve, though single readings can be large; an effect the other way counts as inactive or inconclusive.
SMILES,Tau fluor counter,Coupling enz,Tau ThT inhib,Tau FP inhib,Sfp PPTase inh
Cc1nn(C)cc1CN(C)C(=O)c1cc2nc(-c3ccco3)cc(C(F)(F)F)n2n1,-,-,-,-,35µM
O=C(CCN1C(=O)/C(=C/c2ccc(Cl)cc2)SC1=S)NC1C=CS(=O)(=O)C1 (stereo unspecified),.,-,.,.,-
Nc1ccc2nc(CN3CCOCC3)[nH]c2c1,-,-32,?,-,-
Cc1ccccc1NC(=O)c1ccc(N(Cc2ccccc2)S(C)(=O)=O)cc1,-,.,-,?,.
CCOc1ccccc1-n1nnc(-c2nc(-c3ccccc3C)no2)c1C,-,.,-,-,.
CCn1c(SCC(=O)c2ccc(C)cc2)nnc1-c1ccoc1C,-,-,?,-,79µM
COc1ccc(NC(=O)c2ccc(NC(=O)c3ccco3)cc2)c(OC)c1,.,-,.,.,-
Oc1c(Br)cc(Br)cc1/C=N/Nc1ccc(Cl)nn1,.,-,.,.,-
CC(C)c1nn2c(=O)cc(COC(=O)c3cccc(NC(=O)c4cccs4)c3)nc2s1,-,.,?,?,.
CC(Cc1n[nH]c(=S)n1N)c1ccccc1 (stereo unspecified),.,-,.,.,56.2µM
CCC(=O)Nc1nnc(S(=O)(=O)N2CCc3ccccc32)s1,-,-,18µM,-,-
O=C(NC(=S)N1CCCc2ccccc21)c1ccc(Br)cc1,?,-,?,-,44.7µM
CC1(C)Cc2ccccc2C(/C(=N\Nc2cccc(Cl)c2)C(N)=O)=N1,?,-,14µM,-,-
O=C1C(NS(=O)(=O)c2ccccc2)=C(N2CCN(c3ccc(F)cc3)CC2)C(=O)c2ccccc21,10µM[quencher],-,6.3µM,-,-
O=C(NCc1ccccn1)c1cc(-c2ccccc2)nc2ccccc12,-,-,-,-,-
CC1(OC(=O)C2CCCC2)C(=O)C=C2C=C(c3ccsc3)N(CCc3c[nH]c4ccccc34)C=C2C1=O (stereo unspecified),-[11.6 µM],-,4.47µM!,?,-
CN1CCN(CCCNCc2cn(CCC#N)c3ccccc23)CC1,.,-,.,.,56µM
Cc1ccc(-n2c(SCC(=O)c3c(N)n(C)c(=O)n(C)c3=O)nc3sc4c(c3c2=O)CCCC4)c(C)c1,-,-,-,?,56µM
CCOc1ccc(-c2n[nH]c(C)c2Oc2ccccc2OC)c(O)c1,?,-,-,-,-
Cc1ccc(S(=O)(=O)Nc2cccc3ccc[n+](C)c23)cc1,.,-,.,.,-
Cc1cc(C=C2C(=O)c3ccccc3C2=O)c(C)n1-c1ccccc1,-,-,?,-,-
COC(=O)Cc1sc(-c2ccccn2)nc1-c1ccccc1,-,-,-,-,22µM
Cc1ccc(C(=O)Nc2nc(=O)n(C)s2)cc1,-,-,-,-,-
Cc1nn(-c2ccccc2)c2[nH]c(=O)c(CNc3ccc(N4CCOCC4)cc3)cc12,?,-,18µM,?,45µM
Cc1c(Cc2ccc3c(c2)OCO3)sc(NC(=O)c2cccc3ccccc23)c1C(N)=O,?,-,?,?,35.5µM
SMILES,Tau fluor counter,Coupling enz,Tau ThT inhib,Tau FP inhib,Sfp PPTase inh
COCCNC(=O)c1cc2cc(Cl)cc(Cl)c2oc1=O,-,-,-,-,-
CC(=O)Nc1ccc(Nc2cc(C)nc3c(-c4ccccc4)cnn23)cc1,16µM[quencher],-,?,-,-
NC(=S)NNc1ccc(Cl)c(Cl)c1,-,-,.,?,3.16µM
CC1(C)CC(=O)C2=C(C1)OC(N)=C([N+](=O)[O-])C2c1ccc(F)cc1 (stereo unspecified),-,-,-,-,-
CCOc1ccc(-n2c(SCC(=O)N3CCC(C)CC3)nc3c([nH]c4ccccc43)c2=O)cc1,-,.,-,-,.
CCOc1ccc(NC(=O)Cn2nc3c(cc2=O)CC(C)CC3)cc1 (stereo unspecified),-,.,-,-,.
CC(=O)N(C)c1ccc(N=C2C(=O)Nc3ccccc32)cc1,.,-,.,.,-
CCN(CC)CCOC(=O)c1cccnc1,.,.,.,.,-
COc1cc(/C=N/NC(=O)c2ccncc2)c([N+](=O)[O-])cc1OC,.,-,.,.,-
CCN(CC)CCNC(=O)c1ccc(NC(=O)c2cn(-c3ccc(F)cc3)nc2-c2cccc(OC)c2)cc1,.,-,.,.,50µM
COc1ccc(N2CCN(C(=O)Cn3cnc4nc5c(cc4c3=O)CCCC5)CC2)cc1,-,.,?,-,.
O=C(Nc1cccc(C(F)(F)F)c1)c1cc(S(=O)(=O)N2CCCC2)c[nH]1,-,.,-,-,.
O=c1c(-c2cccc(F)c2)nc2cncnc2n1-c1ccccc1,.,-,.,.,-
COc1cc(/C=N/n2c(COc3ccccc3)n[nH]c2=S)cc(Br)c1O,.,-,.,.,?
CC(C)(C)OC(=O)N1CCN(c2ccc([N+](=O)[O-])cc2)CC1,-,-,3.98µM,-,-
CCc1cc(-c2n[nH]c(C)c2Oc2ccc(C(C)C)cc2)c(O)cc1O,7.1µM[quencher],-,28µM,?,-
COc1ccc(-c2cc(C)no2)cc1S(=O)(=O)N1CCOc2ccccc21,?,-,-,-,-
CN1CC=C2C(C#N)=C(N)C(C#N)(C#N)[C@H](c3cccs3)[C@H]2C1,-,-,?,?,-
CC(=O)Nc1nonc1-c1nnc(SCC(=O)Nc2cc(C)cc(C)c2)n1-c1ccccc1,-,.,-,-,.
Cc1ccc(CNC(=O)CN2C(=O)COc3ccc(S(=O)(=O)N4CCC(C)CC4)cc32)cc1,-,.,-,-,.
CCc1c(C)sc(NC(=O)CC#N)c1C#N,-,-,?,-,32µM
Cc1nnc(N/N=C/c2cc([N+](=O)[O-])c(N3CCC(C)CC3)cc2N2CCC(C)CC2)n1N,?,-45,18µM,-,?
O=c1[nH]c2cc3c(cc2cc1CN(Cc1cccs1)Cc1nnnn1Cc1ccco1)OCCO3,-,-,?,?,20µM
Cc1ccccc1NC(=O)CN1C(=O)S/C(=C\c2ccc(-c3cc(C(=O)O)ccc3C)o2)C1=O,-,-,?,-,35µM
C=C1[C@@H]2CC[C@H](C2)C1(C)C,.,-,.,.,-
SMILES,Tau fluor counter,Coupling enz,Tau ThT inhib,Tau FP inhib,Sfp PPTase inh
N#Cc1ccccc1NC(=O)C(=O)NCC(c1ccc2c(c1)OCO2)N1CCOCC1 (stereo unspecified),-,.,-,-,.
N#Cc1cnc(SCCc2ccccc2)nc1N,-,-,-,-,-
CC(=O)C1=C(C)NC(SCC(=O)c2ccc(Cl)cc2)=C(C#N)C1c1ccco1 (stereo unspecified),?,-,?,-,50µM
Cc1ccc(NNC(N)=S)cc1Cl,-,-,?,-,12.6µM
COc1cccc(-n2c(=O)c3ccccc3n3c(=S)[nH]nc23)c1,.,-,.,.,?
Cc1ccc(C(=O)N/N=C2\SCC(=O)N2c2cc(C)ccc2C)cc1,-,-,-,-,71µM
